Bioassay records (PubChem)
Rows were chosen to be rich in hits. Some 2.8% of all compounds tested hit in one or more screens of this group.
DAGLB inh: DAGLB lipase inhibitors, primary screen, biochemical, fluorescence, HTS; 340,000 compounds, 0.059% hits; inhibition, % at 5.17 µM; Diacylglycerol lipase-beta (Homo sapiens), Q8NCG7; AID 504411, 2011; HEK293T DAGLB membrane lysate, EnzChek fluorogenic substrate; in the data active means inhibition above about 34%;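 further: 0% = enzyme with vehicle and 100% = wells lacking enzyme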
Target sequence (Q8NCG7 whole entry, looked up): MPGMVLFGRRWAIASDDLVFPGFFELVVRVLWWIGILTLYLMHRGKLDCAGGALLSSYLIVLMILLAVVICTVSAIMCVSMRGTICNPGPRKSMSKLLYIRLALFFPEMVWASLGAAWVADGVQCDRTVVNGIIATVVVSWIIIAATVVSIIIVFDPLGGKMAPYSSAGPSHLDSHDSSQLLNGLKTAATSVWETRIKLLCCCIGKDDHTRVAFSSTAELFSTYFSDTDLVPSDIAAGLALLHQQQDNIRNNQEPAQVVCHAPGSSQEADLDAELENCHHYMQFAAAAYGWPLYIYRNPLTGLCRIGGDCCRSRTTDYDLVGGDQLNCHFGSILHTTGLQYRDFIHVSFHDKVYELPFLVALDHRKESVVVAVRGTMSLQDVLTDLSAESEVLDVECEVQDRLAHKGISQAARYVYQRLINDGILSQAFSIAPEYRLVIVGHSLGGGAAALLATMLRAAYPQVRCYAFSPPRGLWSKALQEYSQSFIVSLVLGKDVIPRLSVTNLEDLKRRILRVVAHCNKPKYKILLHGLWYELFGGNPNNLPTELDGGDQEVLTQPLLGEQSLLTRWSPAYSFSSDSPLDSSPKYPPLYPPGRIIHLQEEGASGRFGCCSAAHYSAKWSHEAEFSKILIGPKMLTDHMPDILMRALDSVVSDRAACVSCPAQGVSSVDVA
PAFAH2 FP inh: PAFAH2 enzyme inhibitors, primary screen, biochemical, fluorescence polarization, human. recombinant PAFAH2, FP-rhodamine activity probe. inhibition, % at 3.39 µM. 340,000 compounds, 0.99% hits;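 active means inhibition above the mean over all tested compounds plus 3 SD, cut at about 30% in these data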;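 further: inhibitors block probe labeling of enzyme so polarization drops; 0% = enzyme with DMSO and 100% = wells lacking PAFAH2 protein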
HTRA1 inh: HTRA1 serine protease inhibitors, primary screen, biochemical, fluorescence polarization, HTS; Q92743; recombinant HTRA1, FP-rhodamine activity-based probe; inhibition, % at 5.96 µM; 340,000 compounds, 0.5% hits; AID 504803, 2011; in the data active means inhibition above about 36%;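 further: 0% = enzyme with DMSO and 100% = wells lacking enzyme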
pPAFAH FP inh: pPAFAH enzyme inhibitors, primary screen, biochemical, fluorescence polarization, human; Platelet-activating factor acetylhydrolase (Homo sapiens), Q13093; recombinant pPAFAH, FP-rhodamine probe fluorescence polarization; inhibition, % at 3.39 µM; 330,000 compounds, 1.5% hits; AID 463082, 2010;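 active means inhibition above the mean inhibition across the screen plus 3 SD, cut at about 25% in these data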;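 further: inhibitors block binding of the rhodamine activity-based probe so polarization drops; 0% = enzyme with DMSO and 100% = wells lacking pPAFAH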
PAFAH1B3 FP inh: PAFAH1B3 enzyme inhibitors, primary screen, biochemical, fluorescence polarization, human; Platelet-activating factor acetylhydrolase IB subunit alpha1 (Homo sapiens), Q15102; recombinant PAFAH1B3, FP-rhodamine probe; inhibition, % at 3.39 µM; 340,000 compounds, 0.28% hits; AID 492972, 2010;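 active means inhibition above the screen-wide average of all tested compounds plus 3 SD, cut at about 25% in these data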;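 further: 0% = enzyme with DMSO only and 100% = wells lacking PAFAH1B3 protein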
PAFAH1B2 inh: PAFAH1B2 enzyme inhibitors, primary screen, biochemical, fluorescence polarization, human; Platelet-activating factor acetylhydrolase IB subunit alpha2 (Homo sapiens), P68402; recombinant PAFAH1B2, FP-rhodamine activity probe; inhibition, % at 3.39 µM; 340,000 compounds, 1.2% hits;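 active means inhibition above the mean of all tested compounds plus 3 SD, cut at about 24% in these data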;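 further: 0% = enzyme with DMSO and 100% = wells lacking PAFAH1B2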
* hit, by the source's call.

For O=C(COc1cccnc1[N+](=O)[O-])Nc1c(Cl)cccc1Cl the results were DAGLB inh 0.6, PAFAH2 FP inh -1.8, HTRA1 inh 1.7, pPAFAH FP inh 4.9, PAFAH1B3 FP inh -3.4 and PAFAH1B2 inh 2.6.
O=C(N/N=C/c1ccc(Cl)cc1)c1ccc2c(c1)OCO2 was read as DAGLB inh -3.9, PAFAH2 FP inh 4.3, HTRA1 inh -2.2, pPAFAH FP inh -0.2, PAFAH1B3 FP inh 7.0 and PAFAH1B2 inh 5.9.
`O=C(COC(=O)c1cnccn1)c1ccc(Br)cc1` gave DAGLB inh -0.2, PAFAH2 FP inh 2.5, HTRA1 inh 7.4, pPAFAH FP inh -3.6, PAFAH1B3 FP inh 3.8 and PAFAH1B2 inh 26.1*.
For CSc1ncccc1C(=O)NC1CC(C)(C)Cc2c1cnn2-c1ccccc1C (stereo not drawn) the results were DAGLB inh 1.3, PAFAH2 FP inh -15.4, HTRA1 inh 5.6, pPAFAH FP inh 4.3, PAFAH1B3 FP inh 4.7 and PAFAH1B2 inh -0.4.
`Cc1ccc(SCCNC(=O)c2ccccc2F)cc1` gave DAGLB inh -16.8, PAFAH2 FP inh -5.5, HTRA1 inh -2.6, pPAFAH FP inh 4.8, PAFAH1B3 FP inh 0.1 and PAFAH1B2 inh 25.4*.
For Cc1ccc(OC(C)C(=O)N2CC(=O)Nc3ccccc32)cc1 (stereo not drawn) the results were DAGLB inh -0.1, PAFAH2 FP inh -12.5, HTRA1 inh 2.0, pPAFAH FP inh -2.0, PAFAH1B3 FP inh 2.9 and PAFAH1B2 inh -2.9.
CC(C)N(C(=O)CSc1nc2ccccc2n1-c1ccccc1)C(C)C was read as DAGLB inh -10.1, PAFAH2 FP inh -5.4, HTRA1 inh -20.6, pPAFAH FP inh 31.5*, PAFAH1B3 FP inh -3.0 and PAFAH1B2 inh 5.4.
Cc1cc(C)cc(N(CC(=O)Nc2ccc(C(F)(F)F)cc2)S(=O)(=O)c2c(C)[nH]c(=O)[nH]c2=O)c1 was read as DAGLB inh 3.2, PAFAH2 FP inh -0.4, HTRA1 inh -29.0, pPAFAH FP inh 28.2*, PAFAH1B3 FP inh -1.2 and PAFAH1B2 inh 3.4.
CCC(=O)Nc1nc(C)c(-c2csc(Nc3ccccn3)n2)s1 was read as DAGLB inh -0.4, PAFAH2 FP inh 16.6, HTRA1 inh -4.5, pPAFAH FP inh 26.2*, PAFAH1B3 FP inh 8.7 and PAFAH1B2 inh 0.3.
For Cc1c(C)c(C)c(C(=O)c2ccc(NC(=O)c3ccccc3C(=O)O)cc2)c(C)c1C the results were DAGLB inh 3.3, PAFAH2 FP inh 166.9*, HTRA1 inh -18.6, pPAFAH FP inh -0.6, PAFAH1B3 FP inh 141.1* and PAFAH1B2 inh 108.5*.
`Cc1ccc(CN2C(=O)CSC2c2ccc(F)cc2)cc1` (stereo not drawn) gave DAGLB inh -3.1, PAFAH2 FP inh 7.7, HTRA1 inh 1.0, pPAFAH FP inh 0.6, PAFAH1B3 FP inh 9.3 and PAFAH1B2 inh 25.7*.
CCN(CC)c1ccc(/C=C2/C(=O)c3ccc(C(=O)O)cc3C2=O)cc1 was read as DAGLB inh -100.2, PAFAH2 FP inh 17.9, HTRA1 inh -0.3, pPAFAH FP inh 28.3*, PAFAH1B3 FP inh -7.4 and PAFAH1B2 inh -8.2.
Screening CC1CCC(NC(=O)CC(NC(N)=O)c2ccccc2Cl)CC1 (stereo not drawn) returned DAGLB inh 0.9, PAFAH2 FP inh 2.7, HTRA1 inh 4.7, pPAFAH FP inh -1.7, PAFAH1B3 FP inh -4.2 and PAFAH1B2 inh 8.7.
For Nc1c(N2CCCC2)cc(Cl)c2nonc12 the results were DAGLB inh 0.5, PAFAH2 FP inh 35.1*, HTRA1 inh 36.9*, pPAFAH FP inh 14.9, PAFAH1B3 FP inh 65.7* and PAFAH1B2 inh 13.2.
For COC(=O)CCCC1=CC2=CC(=O)C(C)(OC(=O)c3cccs3)C(=O)C2=CO1 (stereo not drawn) the results were pPAFAH FP inh 42.9*.
FC(F)(F)c1ccc2c(c1)NCC1CCCN21 (stereo not drawn) was read as DAGLB inh 4.6, PAFAH2 FP inh 86.0*, HTRA1 inh 2.6, pPAFAH FP inh 27.2*, PAFAH1B3 FP inh 21.6 and PAFAH1B2 inh 0.7.
For C/C(=N\OC(=O)c1ccc(F)cc1)c1nccs1 the results were DAGLB inh 0.0, PAFAH2 FP inh 33.0*, HTRA1 inh -1.0, pPAFAH FP inh 3.8, PAFAH1B3 FP inh 10.5 and PAFAH1B2 inh 3.7.
`CN(C(=O)c1cccc(NC(=O)Cc2cccc(NC(=O)C3CCN(C(=O)C4CCCC4)CC3)c2)c1)C1CC1` gave DAGLB inh 0.9, PAFAH2 FP inh -7.4, HTRA1 inh 3.2, PAFAH1B3 FP inh 10.6 and PAFAH1B2 inh 7.7.
Screening COC(=O)c1cccc(Cn2c(Cl)c(/C=N/Nc3ccccc3C)sc2=O)c1 returned DAGLB inh 1.7, PAFAH2 FP inh 6.6, HTRA1 inh -2.9, pPAFAH FP inh -0.3, PAFAH1B3 FP inh 4.7 and PAFAH1B2 inh 0.8.
Screening COc1ccccc1-c1ccc(/C=C2\C=CC(=O)O2)o1 returned pPAFAH FP inh 25.6*.
`Cn1nnc(NC(=S)NC(=O)c2cc(Cl)ccc2Cl)n1` gave DAGLB inh 0.4, PAFAH2 FP inh -1.1, HTRA1 inh 0.7, pPAFAH FP inh 4.4, PAFAH1B3 FP inh 3.8 and PAFAH1B2 inh 2.9.
O=C(CCNS(=O)(=O)c1ccc(OC(F)(F)F)cc1)Nc1cccc(S(=O)(=O)N2CCCC2)c1 was read as DAGLB inh -1.3, PAFAH2 FP inh 5.1, HTRA1 inh -4.2, PAFAH1B3 FP inh 3.2 and PAFAH1B2 inh 3.6.
`COC(=O)c1c(NC(=O)CN2C(=O)NC3(CCC(C)CC3)C2=O)sc2c1CCC2` (stereo not drawn) gave DAGLB inh -5.8, PAFAH2 FP inh -5.2, HTRA1 inh -6.7, pPAFAH FP inh 5.4, PAFAH1B3 FP inh -4.3 and PAFAH1B2 inh 0.5.
Cc1ccc(C(C[N+](=O)[O-])c2c(-c3ccccc3O)[nH][nH]c2=O)cc1 (stereo not drawn) was read as DAGLB inh 5.4, PAFAH2 FP inh 11.0, HTRA1 inh 4.2, pPAFAH FP inh 2.7, PAFAH1B3 FP inh 1.6 and PAFAH1B2 inh 25.2*.
`O=C(O)C/C(=C\c1ccc(N2CCOCC2)c([N+](=O)[O-])c1)c1nc2ccccc2s1` gave DAGLB inh 11.4, PAFAH2 FP inh 12.4, HTRA1 inh -0.4, pPAFAH FP inh 26.0*, PAFAH1B3 FP inh -7.5 and PAFAH1B2 inh 4.2.
Screening CCOc1ncccc1C(=O)Nc1cc(S(=O)(=O)N2CCCCCC2)ccc1OC returned DAGLB inh 1.2, PAFAH2 FP inh 10.3, HTRA1 inh -1.2, PAFAH1B3 FP inh 8.3 and PAFAH1B2 inh 3.9.
